Compound activity as filed in PubChem BioAssay.
An excerpt weighted towards active compounds, which were near 13% of everything screened.
LASV entry inh: Lassa virus entry inhibition; Lassa virus pseudotype entry inhibition, cell reporter; Potency, µM (top dose mostly 37.9 µM), for inactives: at the highest dose activity change, negative = inhibition, actives largely listed as inhibitors; actives 1.2% (n = 300,000); calls by dose curve; tested in HEK293 cells; also: potency is read from the fitted curve at half-maximal effect; % is scaled to controls: 0 for no effect and ±100 for the full control effect; nearly all actives have a fitted effect of over 50% in size
FMDV inh: antivirals against foot and mouth disease virus; FMDV antiviral cell-based qHTS; Potency, µM (top dose mostly 57.9 µM), without a hit: at the top dose activity change, negative = inhibition, hits mostly inhibitors; actives 1.2% (n = 410,000); AID 1159524; calls by dose curve; tested in HEK293T cells; also: read-out not given here; potency is read from the fitted curve at half-maximal effect; % is scaled to controls: 0 for no effect and ±100 for the full control effect; nearly all actives have a fitted effect of over 45% in size
Marburg entry inh: inhibitors of Marburg virus binding or cell entry; Marburg virus pseudotyped entry inhibition, cell reporter; Potency, µM (titrated, usually from 37.8 µM), for inactives: at the highest dose activity change, negative = inhibition, actives largely listed as inhibitors; actives 1.8% (n = 300,000); AID 540276; calls by dose curve; tested in HEK293 cells; also: potency is read from the fitted curve at half-maximal effect; % is scaled to controls: 0 for no effect and ±100 for the full control effect
Shiga inhibitor: inhibitors of Shiga toxin in Vero cells. actives 9.2% (n = 290,000). inhibition, % at 38.7 µM. Vero cells, Shiga toxin protein synthesis inhibition reporter. AID 2315; in the data active = inhibition mostly above about 28%, no sharp cut-off; inactive = mostly below about 43%; also: 0% is about no effect
HCV inh: blocks hepatitis C virus; Huh7.5.1 HCVcc-Cre infection, luciferase reporter, 44 h; actives 3.4% (n = 340,000); AID 651820; Potency, µM (titrated, usually from 41.8 µM), inactives show at the highest dose activity change, negative = inhibition, hits mostly inhibitors; active = well fitted inhibition curve with a large enough effect; inconclusive = small, poorly fitted or top-dose-only effect, or another doubt; inactive = no such curve, though single readings can be large or run the other way; also: potency is read from the fitted curve at half-maximal effect; % is scaled to controls: 0 for no effect and ±100 for the full control effect
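After 44 h co-culture of compound, cells and HCVcc-Cre (~0.5 moi), substrate is added for 15 min at room temperature and luciferase measured over 15 sec. Cells were seeded at 1,000/well and pre-cultured 4 h.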
Cycloheximide cs: affects cycloheximide protein synthesis inhibition readout, counter-screen; cell reporter, cycloheximide protein synthesis inhibition counterscreen; max response, %; actives 12% (n = 300,000); in the data active = max response mostly above about 13%, no sharp cut-off; inactive = mostly below about 14%; also: read at 38.3 µM for the half of the compounds with a filed dose; 0% is about no effect
* = called active by the depositor; ? = inconclusive; / = not tested or not shown; [ ] = another dose, or the depositor's remark.

SMILES	LASV entry inh	FMDV inh	Marburg entry inh	Shiga inhibitor	HCV inh	Cycloheximide cs
CCCCc1nc2ccccc2n1CC(=O)NN	14%	-15%	19%	-15	-1%	-3
CC(C)C(=O)Nc1nc2c(ncn2C2CC(O)C(CO)O2)c(=O)[nH]1 (stereo not given)	/	-17%	/	-8	26%	-7
CCC(Oc1ccc(C)cc1)C(=O)Nc1ccc(S(=O)(=O)Nc2cc(C)on2)cc1 (stereo not given)	/	-9%	-2%[46.1 µM]	-11	12%	-6
S=C(NCc1ccccc1)NC1CCCCC1	/	37%	/	1	-5%	10
Oc1ccccc1C1C=C(c2ccc3c(c2)OCO3)NC(c2cccc(F)c2)N1 (stereo not given)	/	/	/	96*	/	58*
O=C(O)c1cccc(NC(=O)c2ccc3c(c2)C(=O)N(CC2CCCO2)C3=O)c1 (stereo not given)	-9%	16µM*	-7%	-4	2%	1
Cc1ccc(C(=O)Nc2nc(=O)n(C(=O)c3ccccc3C)s2)cc1	-2%	32%	?	8	-18%	13
O=C(Nc1cc(N2CCOCC2)ncn1)c1ccc(F)cc1	?	-16%	?	75*	?	33*
O=C(CSc1nnc(Cc2ccccc2)n1-c1ccc(F)cc1)N1CCOCC1	6%	/	3%	-21	5%	-2
CC(C)(C)OC(=O)N1CCC(c2c(C(=O)NCCN3CCOCC3)cnn2-c2cccc(Cl)c2)CC1	?	-13%	/	/	/	/
Cc1ccc(OCc2ccc(C(=O)Nc3ccc(C(N)=O)cc3)o2)c([N+](=O)[O-])c1	/	-9%	/	14	-9%	2
Cc1noc(C)c1C(=O)N1CCCC(C(=O)c2cccc(C(F)(F)F)c2)C1 (stereo not given)	8%	-27%	18%[46.1 µM]	-1	-8%	1
CNC(=O)c1[nH]cnc1C(=O)Nc1ccc(C)cc1	/	30%	/	9	-2%	9
C[C@@H]1CN([C@H](C)CO)C(=O)CCCn2cc(nn2)CO[C@H]1CN(C)C(=O)Nc1ccccc1F	/	-4%	/	/	/	/
CCC(=O)Nc1ccc(N2CCCCC2)cc1	14%	68%	17%	65	21%	37*
COc1ccccc1CNC(=O)Cn1c(=O)nc(-c2ccccc2F)c2cc(Cl)ccc21	?	-27%	/	/	/	/
CC(C)C(=O)NC(c1ccc(Cl)cc1Cl)c1ccc2cccnc2c1O (stereo not given)	/	24%	/	/	2.2µM*	15
COC(=O)c1ccccc1NC(=O)c1ccc(NS(C)(=O)=O)cc1	4%	-22%	0%	12	11µM*	7
O=C(NNc1ccccc1F)c1ccccc1	25%[46.1 µM]	-15%	?	22	11%	5
C(=N\Nc1nc2ccccc2[nH]1)/c1ccc2c(c1)OCCO2	/	-15%	/	36	?	28*
COCCNC(=O)COc1ncnc2ccc(Br)cc12	8%	1%	-9%	-26	-8%	1
Cc1cc(C)cc(OCc2ccc(C(=O)O)o2)c1	8%	25%	11%	27	-7%	9.3*
COC(=O)C1C(c2ccc(OC)c(OC)c2)NC(c2ccc(OC)c(OC)c2)C(C(=O)OC)S1(=O)=O (stereo not given)	-1%	/	-1%	8	-6%	5
O=C(c1ccncc1)N1CCCC(N2CCN(c3ccc(F)cc3)CC2)C1 (stereo not given)	-5%	-9%	28%	39*	4%	27*
O=C(c1ccco1)N1c2ccccc2Sc2ccccc21	?	?	22µM*	13	15%	6
SMILES	LASV entry inh	FMDV inh	Marburg entry inh	Shiga inhibitor	HCV inh	Cycloheximide cs
CC(=O)OC1CCC2(C)C3CC(=O)C4(C)C(CC5OC6(CCC(C)CO6)C(C)C54)C3CC[C@H]2C1 (stereo not given in full)	/	2%	/	/	/	/
O=C(Nc1ccc(Cl)cc1)Nc1ccccc1CC[N+](=O)[O-]	?	28%	-23%[46.1 µM]	41*	?	24
COc1ccc(-c2nc3cc(C)c(Br)c(C)n3c2Cc2cccc(F)c2)cc1OC	/	-20%	/	/	/	/
CC(C)(C)c1ccc(COn2c(=O)c(-c3ccco3)[n+]([O-])c3ccccc32)cc1	-7%	-4%	?	5	1%	19*
Cc1cccc(OCC(=O)Nc2ccc(CN3CCOCC3)cc2)c1C	13%	?	19%	2	-3%	-3
COc1ccc(OCc2cc(C(=O)NC(C)Cc3cnccn3)no2)c(Cl)c1 (stereo not given)	/	10%	/	72*	-23%	31*
O=C(COc1ccccc1-c1ccccc1)NCCN1C(=O)S/C(=C\c2cccnc2)C1=O	-11%	32µM*	-51%	-2	0%	2
O=C(CC1C(=O)NCCN1C(=O)Nc1ccc(F)cc1)Nc1cc(Cl)ccc1Cl (stereo not given)	/	-8%	0%	14	21%	1
Cc1cccc(N=C2NC(=O)/C(=C/C=C/c3ccco3)S2)c1	18µM*	9%	?	-13	?	-2
COc1ccc(CN2CCN(c3ccccn3)CC2)cc1OCc1ccccc1	4%	?	?	-14	?	-3
Cc1nc(Nc2nc(-c3ccccc3)cc(=O)[nH]2)nc2ccccc12	?	-13%	?	/	8.9µM*	/
O=C(N/N=C/c1ccoc1)c1ccccc1	/	24%	/	61*	0%	37*
CCOc1ccc(CNC(=O)CCc2cn(CC)c3ccccc23)cc1	-3%[46.1 µM]	0%	/	/	/	/
O=C(NCCSCc1ccc(Cl)cc1)c1cccs1	-29%[46.1 µM]	-12%	-6%[46.1 µM]	-6	-8%	9
COc1ccccc1OCC(=O)N1CCCC(Nc2ccc(C)c(C)c2)C1 (stereo not given)	-13%	-8%	0%	-34	6%	8
Brc1ccccc1-c1nnc(SCc2nc3ccccc3s2)o1	?	-5%	?	101*	?	53*
C/C(=N\NC(=O)c1ccc(Cn2cc(Br)cn2)o1)c1ccc(NC(=O)c2ccoc2C)cc1	-25%	-7%	?	65*	7.1µM*	39*
CC(C)N(Cc1ccccc1)C(C)C (tested in a mixture with another compound)	/	/	/	2	/	-4
CC1C(=O)N(Cc2cn(CC3CCCCC3)nn2)CCS(=O)(=O)N1Cc1ccc(-c2ccc(F)nc2)cc1 (stereo not given)	?	-22%	/	/	/	/
CCOC(=O)c1ccc(NC(=S)N(CCCN2CCN(CC)CC2)Cc2cccs2)cc1	10µM*	46%	10µM*	-11	?	-2
O=C(Nc1ccc2c3c(cccc13)CC2)c1ccc(Br)o1	18%	41%	17%	7	?	23
COc1ccc(-n2nnnc2SCC(=O)c2ccc3c(c2)OCCO3)cc1	-8%	-13%	14%	9	22%	3
O=C(CCN1C(=O)c2ccccc2S1(=O)=O)Nc1ccccc1	/	-2%	/	-5	-4%	1
COc1ccc(C(=O)Oc2ccc3ccc(=O)oc3c2)cc1OC	?	45%	-7%[46.1 µM]	13	-15%	-3
COc1ccc2cc(OCC(=O)NNC(=O)Nc3ccc(C(C)=O)cc3)ccc2c1	5%[46.1 µM]	20%	?	48	-7%[8.37 µM]	21*
CCN(CC(=O)Nc1ccc(NC(C)=O)cc1)C(=O)c1cccc(Oc2ccccc2)c1	?	-2%	-7%	/	-2%	/
COc1ccccc1Nc1c2c(nc3ccccc13)CCC2	?	-26%	?	-6	?	-6
